Calls of active or inactive are those of the source. How the source made its calls: active means hit-call score of the fitted dose curve at least 0.9, where 1 is the maximum; inactive means score below 0.9.

Chain of Transcription factor Sp1 (Homo sapiens) (P08047 whole entry, looked up): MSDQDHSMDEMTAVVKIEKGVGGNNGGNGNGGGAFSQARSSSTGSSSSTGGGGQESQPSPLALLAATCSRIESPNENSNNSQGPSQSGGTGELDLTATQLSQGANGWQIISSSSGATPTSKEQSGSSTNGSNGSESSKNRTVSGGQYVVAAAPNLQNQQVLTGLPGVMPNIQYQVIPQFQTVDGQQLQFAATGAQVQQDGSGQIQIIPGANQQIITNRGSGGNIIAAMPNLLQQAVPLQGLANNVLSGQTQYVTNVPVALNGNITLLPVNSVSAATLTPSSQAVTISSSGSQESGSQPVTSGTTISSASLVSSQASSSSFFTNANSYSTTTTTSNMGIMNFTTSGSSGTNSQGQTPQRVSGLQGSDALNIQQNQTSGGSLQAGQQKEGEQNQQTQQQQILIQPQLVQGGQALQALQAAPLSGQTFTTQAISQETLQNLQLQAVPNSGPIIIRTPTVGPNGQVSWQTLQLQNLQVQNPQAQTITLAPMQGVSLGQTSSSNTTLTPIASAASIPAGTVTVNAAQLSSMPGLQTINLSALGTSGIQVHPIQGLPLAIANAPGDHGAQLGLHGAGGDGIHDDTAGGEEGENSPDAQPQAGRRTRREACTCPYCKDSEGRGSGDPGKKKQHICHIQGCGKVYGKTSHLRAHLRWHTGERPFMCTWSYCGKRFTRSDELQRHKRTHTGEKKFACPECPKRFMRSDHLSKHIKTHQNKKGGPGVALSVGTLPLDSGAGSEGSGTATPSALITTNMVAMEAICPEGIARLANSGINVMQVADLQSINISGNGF

This test concerns the target Transcription factor Sp1 (Homo sapiens) (UniProt P08047). Kind of test: ATG_Sp1_CIS: Attagene CIS-FACTORIAL HepG2 Assay for human Specificity Protein 1 (Sp1) (AID 2282961). Conditions: HepG2 Sp1 cis-reporter transcription, actives raise or lower the signal. On the procedure: ATG_CIS is a cell-based, multiplexed-readout assay that uses HepG2, a human liver cell line, with measurements taken at 24 hours after chemical dosing in a 24-well plate.ATG_Sp1_CIS is one of 52 assay component(s) measured or calculated from the ATG_CIS assay. It is designed to make measurements of mRNA induction, a form of inducible reporter, as detected with fluorescence intensity signals by Reverse transcription polymerase chain reaction (RT-PCR) and Capillary electrophoresis technology.Data from the assay component ATG_Sp1_CIS was analyzed into 1 assay endpoint. This assay endpoint, ATG_Sp1_CIS, was analyzed with bidirectional fitting relative to DMSO as the negative control and baseline of activity. Using a type of inducible reporter, measures of mRNA for gain or loss-of-signal activity can be used to understand the reporter gene at the transcription factor-level as they relate to the gene SP1. Furthermore, this assay endpoint can be referred to as a primary readout, because this assay has produced multiple assay endpoints where this one serves a reporter gene function. To generalize the intended target to other relatable targets, this assay endpoint is annotated to the dna binding intended target family, where the subfamily is zinc finger.
Human liver HepG2 cells are transiently transfected with multiple reporter transcription units (MRTUs) in 6-well plates using FuGene 6 reagent (Roche; 3 ml FuGene/1 mg DNA). The MRTU constructs are regulated by a cis-regulating element (promoter). […] A major difference between the CIS and TRANS system is that in CIS activities of endogenous TFs are measured, whereas the TRANS assay evaluates changes in activities of exogenous, chimeric NR-Gal4 proteins. […] At the end of 24 hour incubation, total RNA was isolated using TriZol reagent (Invitrogen). The isolated RNA is then reverse-transcribed using oligo(dT) primer and Mo-MLV reverse transcriptase (Invitrogen) with DNAse I (Ambion) treatment for 30 min. The one-tenth of the produced cDNA was amplified by PCR using Taq DNA polymerase (Invitrogen) and two reporter sequence-specific primers. The PCR products were fluorescently labeled by primer extension with 6-arboxyfluorescein (6-FAM) 5'-labeled reporter sequence-specific primer (2 min at 95 C, 20 s at 68 C and 10 min at 72 C) and these products were digested with 5U of HpaI (New England Biolabs) for 2h at 37 C. The fragments were purified using Qiaquick PCR columns (Qiagen), analyzed on an ABI 3130xL genetic analyzer (Applied Biosystems) with peak positions identified by using a set of X-rhodamine (ROX)-labeled MapMarker1000 molecular weight standards (BioVentures). The raw capillary electrophoresis data was processed using Attagraph software (Attagene).
`O=C[C@@H](O)[C@H](O)[C@H](O)CO`: the molecule was classed as inactive. Turning to `Cc1ccc(C=O)s1`, the call was inactive. Same read-out and setting: under `OCc1cccnc1` stands “inactive”; under `COCCOCCOCCOCCOCCO`, “inactive”; under `CCCCCC(=O)OCCc1ccccc1`, “inactive”.

`CCCCCCCCC`: the molecule was called inactive.

Take `CCCCCCCCC=O`: the molecule was called inactive. In the case of `CC(=O)Nc1ccc(C)cc1C`, the molecule was called inactive. In the case of `CNC[C@H](O)c1cccc(O)c1`, the call was inactive. On the same count and under the same terms, under `O=C1NC(=O)c2ccccc21` stands “inactive”. In the case of `O=C1C(c2[nH]c3ccc(S(=O)(=O)O)cc3c2O)=Nc2ccc(S(=O)(=O)O)cc21`, the result was inactive. `CSc1nnc(C(C)(C)C)c(=O)[nH]1`: the result was inactive. On the same count and under the same terms, under `CN1[C@@H]2CC(OC(=O)[C@H](CO)c3ccccc3)C[C@H]1[C@@H]1O[C@@H]12` (stereo not given in full) stands “inactive”; under `CCCCCCOC(=O)CCCCC`, “inactive”. `NC(=O)c1ccccc1Cl`: the AC50 (as a rule, the concentration giving half of the maximal activity seen) was 41.1 µM (active). On to `CCCCCC(CO)CCC` (stereo not given), for which the molecule was called inactive. `CC1(C)[C@H](C(=O)OCc2cccc(Oc3ccccc3)c2)[C@@H]1C=C(Cl)Cl`: the result was inactive. With `Sc1nc(S)nc(S)n1`, the result was inactive. On the same count and under the same terms, under `CC(C)CCCCCCCOC(=O)c1ccc(C(=O)OCCCCCCCC(C)C)c(C(=O)OCCCCCCCC(C)C)c1` stands “inactive”. The same measure, in the same setting: as for `c1ccc2c(c1)c1cccc3ccc4cccc2c4c31`, the entry is “inactive”; as for `CC(C)=CCCC(C)=CCCC(C)=CCO`, “inactive”. On the same count and under the same terms, as for `O=C(O)Cc1cccc2ccccc12`, the entry is “inactive”; as for `CCCCOCCOCCOCCOCCO`, “inactive”; as for `COC(=O)c1ccc(C)cc1`, “inactive”. With `C/C=C(\C)C(=O)OCc1ccccc1`, the result was inactive. In the case of `CC1CCC(C(C)(C)O)CC1` (stereo not given), the molecule was called inactive. On the same count and under the same terms, under `CC1(CO)CN(c2ccccc2)NC1=O` (stereo not given) stands “inactive”.

For the molecule `Nc1cc(Cl)c(O)c(Cl)c1`, the result was inactive.

Consider `CC(C#N)(CCC(=O)O)N=NC(C)(C#N)CCC(=O)O` (stereo not given), for which the call was inactive. The same measure, in the same setting: as for `CC(=O)C=CC1=C(C)CCCC1(C)C`, the entry is “inactive”; as for `O=[N+]([O-])c1ccc(Nc2ccc(Nc3ccccc3)c(S(=O)(=O)O)c2)c([N+](=O)[O-])c1`, “inactive”; as for `CC(C)(C#N)c1cc(Cn2cncn2)cc(C(C)(C)C#N)c1`, “inactive”. `Cc1ccc2ccccc2n1`: the result was inactive.

Take `COc1cc(C(C)(C)C)c(O)c(C(C)(C)C)c1`: the call was inactive. Still for that read-out and setting: as for `Cc1c(N(C)C)c(=O)n(-c2ccccc2)n1C`, the entry is “inactive”.

With `Nc1cc(N)cc(C(=O)O)c1`, the outcome was inactive. Same read-out and setting: as for `Cc1cccc(Nc2ccccc2C(=O)O)c1C`, the entry is “inactive”.

For `O=S(=O)(O)NC1CCCCC1`, the call was inactive. For `COCCCOc1ccnc(CS(=O)c2nc3ccccc3[nH]2)c1C` (stereo not given), the result was inactive. Still for that read-out and setting: as for `CCCCCCCCCCCCCCCC(=O)OC[C@H](O)[C@H]1OC(=O)C(O)=C1O`, the entry is “inactive”.

For the origin of these results see PubChem BioAssay (EPA / NIEHS).
